# Test results as given in PubChem BioAssay AID504682 (Southern Research Specialized Biocontainment Screening …, 2011).
# Potency and affinity values are given separately. Active and inactive are the calls of the source. A call without a number means that no potency is given here. The rule behind the calls is not given here.
# Test: cytotoxicity control, cell-based, set 2 (AID 504682)
# Conditions: HepG2 cytotoxicity; series mostly up to 50 µM
row,Structure (SMILES),outcome
1,O=C(CSc1ccccn1)NC1CCCCC1,inactive
2,O=c1[nH]c(=S)[nH]c2ccccc12,inactive
3,Cc1cc(=O)[nH]c(SCC(=O)Nc2ccccc2)n1,inactive
4,O=C(/C=C/c1ccccc1)N1CCN(CCN2C(=O)c3cccc4cccc(c34)C2=O)CC1,inactive
5,CCSc1nc2ccccc2c(=O)[nH]1,inactive
6,CN(C(=O)CSc1nc2ccccc2c(=O)[nH]1)C1CCCCC1,inactive
7,Cc1nc(SCC(=O)N(C)c2ccccc2)[nH]c(=O)c1C,inactive
8,COc1cc(NC(=O)C/C(C)=N/NC(=O)c2ccccn2)c(OC)cc1Cl,inactive
9,COC(=O)C(C)Oc1ccc(-c2nccc(-c3ccccn3)n2)cc1 (centres undefined),inactive
10,O=C(CSc1nc2ccccc2c(=O)[nH]1)NCc1ccc(Cl)cc1,inactive
11,Cc1[nH]c(=S)[nH]c(=O)c1C,inactive
12,Cc1ccc(NC(=O)COC(=O)CCc2c[nH]c3ccccc23)cc1[N+](=O)[O-],inactive
13,O=C1C(Br)=Cc2cccc3cccc1c23,inactive
14,O=C(CSc1nccc(=O)[nH]1)Nc1ccc(N2CCOCC2)cc1,inactive
15,CC(=NCc1ccc2c(c1)OCO2)C1=C(O)c2ccccc2C1=O,inactive
16,COC(=O)C(C)Oc1ccc(Cc2ncc(C(F)(F)F)cc2Cl)cc1 (centres undefined),inactive
17,O=C(CSc1nccc(=O)[nH]1)Nc1ccc(Oc2ccccc2)cc1,inactive
18,Cc1cc(=O)[nH]c(=S)[nH]1,inactive
19,CCOC(=O)C(C)Sc1ncnc2c1nnn2-c1ccc(F)cc1 (centres undefined),inactive
20,CCOC(=O)CNC(=O)[C@H](Cc1ccccc1)NC(=O)OCc1ccccc1,inactive

row,Structure (SMILES),outcome
1,CC[N+](C)(CC)CCCCOc1ccc2c(c1)C(=O)c1cc(OCCCC[N+](C)(CC)CC)ccc1-2,inactive
2,COC(=O)C1CC(=O)N(c2ccc(OCc3ccccc3Cl)cc2)C1 (centres undefined),inactive
3,CCc1ccc(/C=C2/C(=O)N(C)C(=S)N2CC(=O)OC)s1,inactive
4,CCSc1nc(C)c(C)c(=O)[nH]1,inactive
5,O=C(CSc1nc(O)cc(=O)[nH]1)Nc1ccccc1,inactive
6,CCn1c2ccccc2c2cc(NC(=O)CSc3nc(C)cc(=O)[nH]3)ccc21,inactive
7,CCOC1OC(=O)C(Cl)=C1Nc1ccccc1C (centres undefined),inactive
8,O=C(CSc1nc2ccccc2c(=O)[nH]1)NC1CCCCC1,inactive
9,COC(=O)CCc1nc2c(C#N)c(-c3ccc(Cl)cc3)ccn2n1,inactive
10,O=C(CSc1ncccn1)NC1CCCCC1,inactive
11,CCOC(=O)COc1ccc(/C=C2\NC(=S)N(CC)C2=O)cc1,inactive
12,CCOC(=O)CSc1nc(C)c(C)c(=O)[nH]1,inactive
13,COC(=O)c1ccc(CNc2c(N3CCCC3)c(=O)c2=O)cc1,inactive
14,Cc1nc(SCC(=O)NC2CCCCC2)[nH]c(=O)c1C,inactive
15,CCOC(=O)COn1c2c(c3c4no[n+]([O-])c4ccc31)CCCC2,inactive
16,Cc1nc(SCc2ccccc2Cl)[nH]c(=O)c1C,inactive
17,Cc1c[nH]c(=S)[nH]c1=O,inactive
18,Cc1ccc(NC(=O)C2C3/C=C\CCCCC32)cc1C (centres undefined),inactive
19,Cc1nc(SCC(N)=O)[nH]c(=O)c1C,inactive
